According to PubChem BioAssay AID504697 (The Scripps Research Institute Molecular Screening Center, 2011):
A number with no mark means an inactive call. Active and inactive are the calls of the source.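 How the source made its calls: active means EC50 at or below 10 µM; inactive means EC50 above 10 µM.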

assay: fluorescence interference artefacts, compound only, dose response, artefact control for cardiac thin filament activator project, biochemical, no RTF in test wells (AID 504697); settings: compound-only fluorescence in RTF assay buffer with Ca2+ (no RTF in test wells), artifact counterscreen;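 further: emission near 535 nm under roughly 485 nm excitation as for IANBD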

| Structure (SMILES) | EC50 |
| --- | --- |
| N=C1c2ccccc2CN1c1ccc(S(=O)(=O)N2CCCCC2)cc1 | > 71.5 µM |
| Cn1nc(-c2ccccc2)c(C(=O)Nc2ccc(C(F)(F)F)cc2)c1Cl | > 71.5 µM |
| Cc1cc2nc(C3CCCN(C(=O)NCc4ccccc4)C3)[nH]c2cc1C (stereo unspecified) | > 71.6 µM |
| COc1ccc(S(=O)(=O)N2CN(Cc3ccco3)c3nc4ccccc4nc32)cc1 | > 71.5 µM |
| COc1ccc(N=C2NC(=O)S/C2=C\c2ccc(N(C)C)cc2)cc1 | 5.67 µM (active) |
| COc1c(O)cccc1-c1nnn(CCC(=O)OCC(=O)c2ccccc2)n1 | > 71.5 µM |
| C=CCn1c(=O)[nH]c2nc3cc(N=CN(C)C)c(C)cc3nc2c1=O | 4.96 µM (active) |
| CC(C)CNC(=S)NC(=O)c1ccccc1Cl | > 71.4 µM |
| CC(=O)/C(C=Nc1noc(C)c1Br)=C(\C)O | > 71.6 µM |
| COc1ccc(/C=N/NC(=O)c2cc(OC)c(OC)c(OC)c2)cc1CN1CCc2cc(OC)c(OC)cc2C1C (stereo unspecified) | > 71.5 µM |
| Cc1ccc(N2C3=C(C(=O)CC(C)(C)C3)C(c3cn(C)nc3C)C3=C2CC(C)(C)CC3=O)cc1 | 17.1 µM |
| Cc1cc(/C=C2/C(=O)N(C)C(=S)N2C)ccc1N1CCCC1 | 28.8 µM |
| Fc1ccc(CNC(=S)NCc2ccc(F)cc2)cc1 | > 71.5 µM |
| CC(C)CN1CCN(Cc2cccn2-c2ccc(Cl)cn2)CC1CCO (stereo unspecified) | > 71.5 µM |
| COc1ccccc1/C=C/C=C1\Oc2c(ccc(O)c2CN2CCN(CCO)CC2)C1=O | 3.63 µM (active) |
| CCOC(=O)c1sc(N)c(C#N)c1COC(=O)CNC(=O)c1cc(OC)c(OC)c(OC)c1 | 49.3 µM |
| COc1ccccc1NS(=O)(=O)c1cc([N+](=O)[O-])ccc1N/N=C/c1c(C)[nH]c2ccccc12 | 9.25 µM (active) |
| N#C/C(=C\c1c[nH]c2ccccc12)C(=O)Nc1ncc(Cc2ccc(Cl)cc2Cl)s1 | > 71.5 µM |

| Structure (SMILES) | EC50 |
| --- | --- |
| C=CCN1C(=O)c2ccccc2NC1c1cc(Br)cs1 (stereo unspecified) | > 71.5 µM |
| Cc1cc(C)c2nc(NC(=O)C3CCCO3)sc2c1 (stereo unspecified) | > 71.5 µM |
| O=C(CSC1=NS(=O)(=O)c2ccccc2N1)N1CCCCC1 | > 71.5 µM |
| O=C(C1=C(O)C(=O)N(CCN2CCOCC2)C1c1ccc([N+](=O)[O-])cc1)c1cccs1 (stereo unspecified) | > 71.4 µM |
| Cc1ccc(/C=C2\Oc3c(ccc(O)c3CN3CCN(CCO)CC3)C2=O)cc1 | 34.2 µM |
| Cn1cc(/C=C2\SC(=S)N(NC(=O)c3ccccc3)C2=O)c2ccccc21 | 9.01 µM (active) |
| O=c1[nH][nH]c(C(F)(F)F)c1C=NCc1ccccc1Cl | > 71.4 µM |
| COC(=O)c1ccc(S(=O)(=O)N2CCC(O)CC2)n1C | > 71.4 µM |
| COc1ccccc1N1CCN(c2ccc([N+](=O)[O-])cc2Cl)CC1 | > 71.5 µM |
| COc1ccc(/C=N/NC(=O)c2cccnc2)cc1CN1CCOCC1 | > 71.5 µM |
| COc1ccc(C(=O)Nc2cc(C(C)=O)c(/C=C/N(C)C)oc2=O)cc1 | 29.5 µM |
| CCOC(=O)c1sc(-c2ccc(F)cc2)cc1NC(=O)Nc1ccccc1OC | > 71.4 µM |
| O=C1c2cccc3c(N4CCCCC4)ccc(c23)C(=O)N1c1cccc(O)c1 | 5.54 µM (active) |
| O=C(COc1ccccc1F)NC1CC1 | > 71.5 µM |
| Cc1cc(S(=O)(=O)N2CCCC(C(=O)Nc3ccc(C(=O)O)cc3)C2)ccc1Cl (stereo unspecified) | > 71.5 µM |
| COc1cc(/C=C(\C#N)c2nc3ccccc3[nH]2)cc(OC)c1O | 11.1 µM |
| CN(/N=C/c1ccc(-c2ccc([N+](=O)[O-])cc2)o1)c1ccccc1 | > 71.5 µM |
| CCn1c(=O)c(C(=O)CN2CCCc3ccccc32)c(N)n(Cc2ccccc2)c1=O | 62.2 µM |
